m5-HT2A agonist: mouse HTR2A agonism via beta-arrestin recruitment; 0.66% of 360,000 active; activation, % at 7.6 µM; P35363; CHO-K1 mHTR2A beta-arrestin complementation, luminescence; percent of 30 µM serotonin response;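 active means activation above a run cutoff, the mean activation of all tested compounds plus 3 SD, cut at about 14% in these data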
Exocytosis inh: lytic granule exocytosis inhibition; TALL-104 LAMP-1 surface exposure, flow cytometry; cells stimulated with thapsigargin and PMA; inhibition, % at 10 µM; 0.66% of 360,000 active; AID 651702;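 active means inhibition above about 55%, limit read from the data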
GASC-1 inh: human JMJD2C demethylase inhibition; Q9H3R0; GST-JMJD2C(1-420) H3K9me3 demethylation, DELFIA europium; inhibition, % at 2.35 µM; 0.069% of 330,000 active; AID 2099;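 active means more than half of a compound's replicate wells show inhibition beyond 50%, single wells judged on their own value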;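 further: signal counts dimethyl H3K9 product captured on neutravidin plate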
Target sequence (Q9H3R0 1-420 limits assumed): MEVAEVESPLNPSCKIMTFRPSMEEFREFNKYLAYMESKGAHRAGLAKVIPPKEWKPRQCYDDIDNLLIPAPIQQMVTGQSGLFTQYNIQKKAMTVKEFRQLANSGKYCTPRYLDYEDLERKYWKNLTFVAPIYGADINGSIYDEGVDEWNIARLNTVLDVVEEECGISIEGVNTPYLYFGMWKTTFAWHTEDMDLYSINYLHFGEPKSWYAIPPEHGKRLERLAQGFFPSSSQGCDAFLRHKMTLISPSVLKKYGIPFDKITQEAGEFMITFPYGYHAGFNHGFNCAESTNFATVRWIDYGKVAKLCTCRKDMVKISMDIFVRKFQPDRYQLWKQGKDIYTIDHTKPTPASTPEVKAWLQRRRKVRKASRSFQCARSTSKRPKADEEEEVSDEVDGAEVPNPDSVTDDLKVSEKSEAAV
VLA-4 inh: inhibition in a human VLA-4 binding assay; P13612; VLA-4 expressing cells, ligand binding flow cytometry; inhibition, % (about 7 µM as worked out from the volumes in the protocol); 0.2% of 330,000 active; in the data active means inhibition above about 50%
V-ATPase pH: alters yeast V-ATPase proton transport; S. cerevisiae, pHLuorin cytosolic pH fluorescence; response, % at 10 µM; 0.37% of 350,000 active; in the data active means response mostly above about 7.3%, no sharp cut-off; inactive means mostly below about 5.4%; further: actives read high
MEX-5 binding: C. elegans MEX-5 TCR-2 RNA binding activity; MEX-5/FITC-TCR2 RNA binding, fluorescence polarization; hits give low values; Q9XUB2; activity score (negative = inhibition of binding), % at 10 µM; 0.38% of 300,000 active;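 active means inhibition past about -25% in most replicates, and total fluorescence under double the plate's negative control median, limit read from the data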
MOR ag counter: activates human mu opioid receptor in HTR2A counterscreen; 5.3% of 2,300 active; shares compounds with m5-HT2A agonist; activation, % at 9.3 µM; U2OS OPRM1 beta-arrestin PathHunter, luminescence; DMSO 0%, DAMGO 9.3 µM 100%; AID 624380;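 active means mean activation above the mean of DMSO-only wells plus 3 SD, cut at about 0.5% in these data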
m5-HT2A ag conf: mouse HTR2A agonism confirmed. shares compounds with m5-HT2A agonist. CHO-K1 PathHunter beta-arrestin recruitment, luminescence; DMSO 0%, 30 µM serotonin 100%. activation, % at 7.6 µM. 19% of 2,300 active;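 active means mean activation across triplicates above the hit threshold derived in the original primary screen, cut at about 15% in these data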
Hits are given with their value; i = inactive; nt = no result given. A selection: hits, their analogues and other compounds. The true share with any hit is near 2.2%.

SMILES | m5-HT2A agonist | Exocytosis inh | GASC-1 inh | VLA-4 inh | V-ATPase pH | MEX-5 binding | MOR ag counter | m5-HT2A ag conf
Cc1cc(O)c2c(CN3CCN(Cc4ccccc4)CC3)cc(=O)oc2c1 | 19.5 | i | i | i | i | i | i | 17.8
CN1CCN(S(=O)(=O)c2cccc(C(=O)Nc3cc(C(N)=O)cc(C(N)=O)c3)c2)CC1 | 15.6 | i | i | i | i | i | i | i
COC(=O)N1CCCCC1c1cc(C(=O)N2CCOCC2)no1 (stereo not given) | i | i | nt | nt | nt | nt | nt | nt
O=C(Nc1ccccc1F)c1ccc(CN2CCN(c3ccccc3)CC2)cc1 | 20 | i | i | i | i | i | 0.8 | 95
COc1cccc(NC(=O)CN(C)C(=O)c2c(C)nn(-c3ccccc3)c2Cl)c1 | i | i | i | i | i | nt | nt | nt
CCCn1c(N2CCN(Cc3ccc(Cl)cc3)CC2)nc2ccccc21 | 22 | i | i | i | i | i | i | i
COc1c2ccoc2cc2oc(C)cc(=O)c12 | i | i | i | i | i | i | nt | nt
O=C(C[C@H]1C/C=C\CCC(=O)OC[C@H]2CCCN2C1=O)NCCO | 20 | i | i | i | i | nt | i | i
CCCN1C(=O)c2ccccc2NC1c1cc(OC)c(OC)c(OC)c1 (stereo not given) | i | i | i | i | i | i | nt | nt
COC(=O)C(Cc1c[nH]c2ccccc12)NC(=O)C1CC1 (stereo not given) | i | i | i | i | i | i | nt | nt
Cc1ccc(CN2CCN(c3ncccn3)CC2)o1 | 29.9 | i | i | i | i | i | i | 60.2
CC(C)CC(=O)N1CCN(Cc2ccc3c(c2)OCO3)CC1 | 18.5 | i | i | i | i | i | 0.6 | 36.4
COCCCN1C(=O)C(=O)/C(=C(/O)c2ccc(S(=O)(=O)N3CCOCC3)cc2)C1c1ccc(Cl)cc1 (stereo not given) | i | i | i | i | i | i | nt | nt
COc1cc2cc(C(=O)N3CCN(Cc4ccc5c(c4)OCO5)CC3)[nH]c2cc1OC | i | i | i | i | i | i | nt | nt
COc1ccc(C(O)c2ncc(-c3ccccc3F)[nH]2)cc1 (stereo not given) | i | i | nt | nt | nt | nt | nt | nt
COc1cccc(C(=O)Nc2nnc(C(C)C)s2)c1 | 22 | i | i | i | i | i | i | i
CN1C2CCC1CC(NS(=O)(=O)c1ccc(C#N)cc1)C2 (stereo not given) | 16.4 | i | i | i | i | i | i | i
CC(=O)Nc1ccc(OCC(O)Cn2ccnc2)cc1 (stereo not given) | i | i | i | i | i | i | nt | nt
O=C(NC(=S)NC1CCC(O)CC1)c1ccco1 (stereo not given) | i | i | i | i | i | nt | nt | nt
O=C(c1ccco1)N1CCN(Cc2cccnc2)CC1 | i | i | i | i | i | i | nt | nt
COc1ccc(NC(=O)c2ccc(CN3CCN(c4ccccc4)CC3)cc2)cc1 | i | i | i | i | i | i | nt | nt
COc1ccc(S(=O)(=O)N2CCOCC2)cc1NC(=O)CCCOc1ccc(Cl)cc1C | i | i | i | i | i | nt | nt | nt
O=C(/C=C/c1ccco1)NCC(=O)N/N=C/c1ccc(Cl)cc1 | i | i | i | i | i | i | nt | nt
O=S(=O)(NOCc1ccc(Cl)cc1)c1ccc(Cl)cc1 | 14.9 | i | i | i | i | i | i | i
CCC(=O)c1ccc(OCC(=O)OCc2csc(CC(=O)Nc3ccccc3C)n2)cc1 | 19 | i | nt | nt | nt | nt | i | i
SMILES | m5-HT2A agonist | Exocytosis inh | GASC-1 inh | VLA-4 inh | V-ATPase pH | MEX-5 binding | MOR ag counter | m5-HT2A ag conf
CN(CC(=O)Nc1ccc(S(=O)(=O)N2CCCC2)cc1)Cc1c(F)cccc1Cl | i | i | i | i | i | i | nt | nt
CCCNCC1C(Oc2ccc(Cl)cc2Cl)C(=O)N1c1cccc(C)c1C (stereo not given) | 17 | i | i | i | i | i | i | i
CCOC(=O)C1=c2/c(=C/c3ccncc3)c(N)c(C(=O)OC)n2C(=O)C(c2ccncc2)S1 (stereo not given) | i | i | i | i | i | i | nt | nt
O=C(NCc1ccc(Cl)cc1)N1CCN(Cc2ccccc2)CC1 | 34.9 | i | i | i | i | i | i | i
O=[N+]([O-])c1ccc(-c2cn3nc(-c4ccccc4)c(-c4ccccc4)nc3n2)cc1 | i | i | i | i | i | i | nt | nt
COc1ccc(C(O)c2ncc(-c3cccc(OCc4ccccc4)c3)[nH]2)cc1F (stereo not given) | i | i | nt | nt | nt | nt | nt | nt
Cc1ccc(C(=O)O/N=C(\N)Cc2cccs2)c(Cl)c1 | i | i | i | i | i | i | nt | nt
Cn1c(N)c(C(=O)Nc2ccccc2)c(=O)[nH]c1=O | nt | nt | i | nt | nt | i | nt | nt
O=C(CNCC1CCCCC1)Nc1ccc(OC(F)(F)F)cc1 | i | i | i | i | i | i | nt | nt
O=C(CN1CCN(C(C(=O)Nc2ccc(Cl)cc2C(F)(F)F)c2ccccc2)CC1)NC1CC1 (stereo not given) | i | i | i | i | i | nt | nt | nt
Cc1ccsc1C(=O)N1CCN(C(=O)c2ccco2)CC1 | 17.3 | i | i | i | i | nt | i | i
CNCCCN1c2ccccc2CCc2ccccc21 | 31 | i | i | i | i | i | i | i
COc1ccc(-c2ccc(C(=O)NCc3ccncc3)c3occc23)c(C)c1 | i | i | nt | nt | nt | nt | nt | nt
CC(=O)c1ccccc1OCC(O)Cn1ccnc1 (stereo not given) | 21 | i | i | i | i | i | i | i
COc1ccc2oc(C(=O)OCC(=O)N3CCCC(C)C3)c(C)c2c1 (stereo not given) | 20 | i | i | i | i | i | i | i
COC(=O)C1=C(Cn2cnc3ccccc32)NC(=O)NC1c1cc(C)ccc1C (stereo not given) | 73 | i | i | i | i | i | nt | 46
CN(CCOc1ccc(Cl)cc1)C(=O)c1cc(S(=O)(=O)N2CCOCC2)ccc1N1CCCC1 | 19 | i | i | i | i | nt | i | i
Cc1cc(C)nc(-n2nc(C)cc2NC(=O)c2ccc(S(=O)(=O)N3CCOCC3)cc2)n1 | nt | nt | i | i | nt | i | nt | nt
O=C(C[C@H]1CC[C@@H]2[C@H](COC[C@H](O)CN2Cc2cccc(C(F)(F)F)c2)O1)NCCc1ccccc1 | i | i | nt | nt | nt | nt | nt | nt
COc1cc(OC)nc(NC(=S)NC(=O)c2ccccc2)n1 | 27.9 | i | i | i | i | i | i | i
Cc1[nH]c(=O)nc(SCc2ccc(Cl)c(Cl)c2)c1C#N | 15 | i | i | i | i | i | 0.8 | i
CCOC(=O)c1[nH]cnc1C(=O)N1CCN(C(=O)OC(C)(C)C)CC1 | 18.4 | i | i | i | i | nt | i | i
